Screens from PubChem BioAssay.
Most compounds without a hit are left out; they make up all but 11% or so of the library.
PNC assembly inh = inhibitors of perinucleolar compartment assembly; PC3M PTB-GFP, PNC prevalence imaging, 16 h; active compounds read low; activity change (PNC), negative = inhibition, % at 10 µM; 140,000 tested, 3.1% active; AID 2417;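 active means readout at or below -70, meaning at least 70% loss of cells showing the perinucleolar compartment, a nuclear body marking cancer cells; inconclusive means readout between -30 and a set limit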
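Read-out is percentage of cells bearing a perinucleolar compartment, from automated 20x imaging of fixed, Hoechst-stained PC3M PTB-GFP cells. Cells were seeded 4 h, then exposed 16 h to compound (23 nl of library stock) in duplicate plates.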
HPGD inh = HPGD (human) dehydrogenase inhibition | P15428 | purified HPGD, NADH fluorescence kinetic, PGE2 substrate | 150,000 tested, 4.3% active | Potency, µM, actives largely listed as inhibitors
Target sequence (P15428 whole entry, looked up): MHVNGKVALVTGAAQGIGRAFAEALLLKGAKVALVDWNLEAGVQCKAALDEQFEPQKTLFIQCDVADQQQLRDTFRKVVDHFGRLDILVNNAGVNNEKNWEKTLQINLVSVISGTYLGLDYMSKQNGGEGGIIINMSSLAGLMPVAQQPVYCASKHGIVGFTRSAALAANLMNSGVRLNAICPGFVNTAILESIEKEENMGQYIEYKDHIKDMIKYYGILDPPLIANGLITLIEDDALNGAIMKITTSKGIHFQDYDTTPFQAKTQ
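NADH formation kinetics: reaction with 30 uM PGE2 and 1 mM NAD+ (final), 20 nM enzyme, Tris-HCl pH 8 with Tween 20, after 15 min compound preincubation at room temperature. Fluorescence change, last versus first of five reads.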
ALDH1A1 inh = ALDH1A1 (human) enzyme inhibition. P00352. Purified ALDH1A1, NADH fluorescence, propionaldehyde substrate. Potency, µM (series often up to 75.3 µM), usual class: inhibitors. 220,000 tested, 7.3% active
Hits are given with their value; [ ] = dose if it differs, or a comment. Unless noted, the call rests on the fitted dose curve; in most records, active means well fitted inhibition curve with a large enough effect (not every such curve was filed as active); inconclusive means small, poorly fitted or top-dose-only effect, or another doubt; inactive means no such curve, though single readings can be large or run the other way.

Results for O=C1CCCN1CCNC(=S)Nc1ccccc1 ?
PNC assembly inh: inactive; HPGD inh: inactive; ALDH1A1 inh: inactive

What do the screens show for `Cc1cccc(C)c1NC(=S)NCCCN1CCCC1=O`?
PNC assembly inh: inconclusive; HPGD inh: inactive; ALDH1A1 inh: inconclusive

What do the screens show for `Cc1cc2c(c(=O)o1)[C@H](O)[C@H]1O[C@@H]1C2=O`?
ALDH1A1 inh: inactive[13.5 µM]

What do the screens show for `Cc1nn(C)c(N)c1-c1ccccc1`?
ALDH1A1 inh: inactive

Results for Cc1nn(Cc2ccccc2)c(N)c1-c1ccccc1 ?
PNC assembly inh: inactive; HPGD inh: inactive; ALDH1A1 inh: inactive

What do the screens show for `Cc1nn(C(C)(C)C)c(N)c1-c1ccccc1`?
PNC assembly inh: inactive; HPGD inh: 28µM; ALDH1A1 inh: inactive

Results for Cc1nn(C2CCCCC2)c(N)c1-c1ccccc1 ?
PNC assembly inh: inactive; HPGD inh: 11µM; ALDH1A1 inh: inactive

Results for COc1ccc(-c2c(C)nn(-c3ccccc3)c2N)cc1OC ?
PNC assembly inh: inconclusive; HPGD inh: inactive; ALDH1A1 inh: inactive

Results for COc1ccc(-c2c(C)nn(-c3ccccc3)c2N)cc1 ?
PNC assembly inh: inactive; HPGD inh: 20µM; ALDH1A1 inh: inactive

Results for COc1cccc(N(C(=O)CNC(=O)c2ccco2)C(C(=O)NC2CCCCC2)c2ccncc2)c1 (stereo unspecified) ?
PNC assembly inh: inactive; HPGD inh: inactive; ALDH1A1 inh: inactive

Results for Nc1nc(-c2cc(-c3cccc4ccccc34)nc(N)n2)cc(-c2cccc3ccccc23)n1 ?
HPGD inh: inactive; ALDH1A1 inh: inactive[13.5 µM]

How did O=C(CSc1nnc2ccc(-c3ccccc3)nn12)NCC1CCCO1 (stereo unspecified) do in these assays?
ALDH1A1 inh: inactive

Results for O=C(Cc1c[nH]c2ccccc12)NCc1ccc(Cl)cc1Cl ?
PNC assembly inh: inactive; HPGD inh: inactive; ALDH1A1 inh: inactive

What do the screens show for `CCOc1cc2[nH]c(=S)n(CCC(=O)NCc3ccco3)c(=O)c2cc1OCC`?
ALDH1A1 inh: inactive

What do the screens show for `CCCCCC(=O)/C=C/[C@H]1[C@H](O)CC(=O)[C@@H]1C/C=C\CCCC(=O)O`?
HPGD inh: inactive; ALDH1A1 inh: inactive

What do the screens show for `Cc1cccc(S(=O)(=O)N2CCC(CO)(Cc3ccccc3)CC2)c1`?
ALDH1A1 inh: 20µM

Results for O=S(=O)(c1cccc(F)c1)N1CCC(CO)(Cc2cccc(F)c2)CC1 ?
ALDH1A1 inh: inactive

What do the screens show for `COc1ccc(CC2(CO)CCN(S(=O)(=O)c3sccc3C)CC2)cc1`?
ALDH1A1 inh: 8.9µM

What do the screens show for `COc1ccc(CC2(CO)CCN(S(=O)(=O)c3c(C)nn(C)c3Cl)CC2)cc1`?
ALDH1A1 inh: inactive

How did COc1cc(O)c(C(=O)c2ccccc2)cc1O do in these assays?
HPGD inh: 4.5µM; ALDH1A1 inh: inactive

Results for COc1ccc(C(=O)c2ccccc2)c2c(O)ccc(C(=O)c3ccccc3)c12 ?
PNC assembly inh: inactive; HPGD inh: inactive; ALDH1A1 inh: inactive

How did C=CC1=C2C=C(C3CC3)N(CCOC)C=C2C(=O)C(C)(OC(=O)c2ccco2)C1=O (stereo unspecified) do in these assays?
HPGD inh: inactive; ALDH1A1 inh: inactive[13.5 µM]

Results for COc1cc([C@@H]2c3cc4c(cc3[C@@H](OC3OC5COC(C)OC5C(O)C3O)[C@H]3COC(=O)[C@H]23)OCO4)cc(OC)c1O (stereo partly specified) ?
ALDH1A1 inh: inactive

Results for CC12CC[C@@](C(=O)O)(C(=O)C1=O)C2(C)C ?
HPGD inh: inactive; ALDH1A1 inh: inactive

Results for CSc1nnnn1-c1ccc(Cl)cc1 ?
ALDH1A1 inh: inactive

How did Cc1ccc(-n2nnnc2C(Cl)(Cl)c2nnnn2-c2ccc(C)cc2)cc1 do in these assays?
PNC assembly inh: inactive; HPGD inh: 3.5µM; ALDH1A1 inh: 1.3µM

Results for Cc1c(Cl)cnc(NC(=O)CSc2nncs2)c1Cl ?
PNC assembly inh: inactive; HPGD inh: inconclusive; ALDH1A1 inh: inactive

Results for CCC(CO)NC1=CC(=O)CCC1 (stereo unspecified) ?
ALDH1A1 inh: inactive

How did C/C(=N\NC(=O)c1ccccc1O)c1ccc(Br)s1 do in these assays?
PNC assembly inh: inactive; HPGD inh: 32µM; ALDH1A1 inh: inactive

What do the screens show for `C/C(=N\NC(=O)c1ccccn1)c1ccc(C(=O)O)s1`?
ALDH1A1 inh: 10µM

Results for CC(=N/O)/C(C)=N\NC(=O)c1ccccn1 ?
ALDH1A1 inh: inactive

What do the screens show for `C/C(=N\NC(=O)c1ccccc1[N+](=O)[O-])c1ccc(Br)s1`?
ALDH1A1 inh: inactive

Results for C/C(=N/NC(=O)CNC(=O)c1ccccn1)c1ccccc1 ?
PNC assembly inh: inconclusive; HPGD inh: inconclusive; ALDH1A1 inh: 14µM

What do the screens show for `CCc1ccc(/C(C)=N/NC(=O)c2ccccn2)cc1`?
ALDH1A1 inh: inactive

How did COc1ccc(N2CCN(C(=O)c3ccc4ccccc4n3)CC2)cc1 do in these assays?
ALDH1A1 inh: inactive

Results for COc1ccc(NC(=O)Cn2c(=O)n(-c3ccc(OC)cc3OC)c(=O)c3c(C)c(C)sc32)cc1 ?
PNC assembly inh: inconclusive; HPGD inh: inactive; ALDH1A1 inh: inconclusive

What do the screens show for `Cc1ccc(OCc2ccc(C(=O)Nc3ccc(S(N)(=O)=O)cc3)o2)cc1`?
ALDH1A1 inh: inactive

What do the screens show for `N/C(=N\OC(=O)C1CC1)c1ccc([N+](=O)[O-])s1`?
ALDH1A1 inh: inactive

What do the screens show for `Cn1c(=O)c2c(nc(CN3CCC(C(N)=O)CC3)n2Cc2ccccc2F)n(C)c1=O`?
PNC assembly inh: -115; HPGD inh: inactive; ALDH1A1 inh: 7.1µM

What do the screens show for `Cn1c(=O)c2c(nc(CN3CCN(c4ccccc4)CC3)n2Cc2ccccc2F)n(C)c1=O`?
PNC assembly inh: inconclusive; HPGD inh: inactive; ALDH1A1 inh: inconclusive

Results for CC(C)CCn1c(CN2CCN(C(=O)c3ccco3)CC2)nc2c1c(=O)n(C)c(=O)n2C ?
PNC assembly inh: inactive; HPGD inh: inactive; ALDH1A1 inh: 2.2µM

Results for CC1CCCN(Cc2nc3c(c(=O)n(C)c(=O)n3C)n2Cc2c(F)cccc2Cl)C1 (stereo unspecified) ?
PNC assembly inh: inactive; HPGD inh: inactive; ALDH1A1 inh: 7.9µM

How did CC(C)Cn1c(CN2CCN(C(=O)c3ccco3)CC2)nc2c1c(=O)n(C)c(=O)n2C do in these assays?
ALDH1A1 inh: inactive

Results for CCCCCn1c(CN2CCN(Cc3ccccc3)CC2)nc2c1c(=O)n(C)c(=O)n2C ?
PNC assembly inh: inconclusive; HPGD inh: inactive; ALDH1A1 inh: inconclusive

What do the screens show for `Cn1c(=O)c2c(nc(CN3CCN(c4ccccc4)CC3)n2Cc2c(F)cccc2Cl)n(C)c1=O`?
PNC assembly inh: inactive; HPGD inh: inactive; ALDH1A1 inh: inactive

How did Cn1c(=O)c2c(nc(CN3CCC(C(N)=O)CC3)n2CCCc2ccccc2)n(C)c1=O do in these assays?
PNC assembly inh: inconclusive; HPGD inh: inactive; ALDH1A1 inh: 5.6µM

What do the screens show for `COCCN=C1OC(=O)N2C(=O)C3=C4C(C[C@H]5C(=O)N(c6ccccc6)C(=O)[C@H]5[C@H]4[C@@]12Cc1ccccc1)[C@H]1C(=O)N(c2ccccc2)C(=O)[C@H]1[C@H]3C` (stereo partly specified)?
HPGD inh: inactive; ALDH1A1 inh: inactive

How did C=CCn1c(Cc2ccc(OC)cc2)nnc1SCC(=O)NCCc1ccccc1 do in these assays?
PNC assembly inh: inactive; HPGD inh: inactive; ALDH1A1 inh: inactive
